PubChem BioAssay (NCI)
The panel holds about 79,000 compounds, 15% with a hit somewhere; the sample as a whole holds those more often. No stated cut-off is given here; in the data, active means growth inhibition above about 70%; inactive means the rest.

How the values were obtained:
[1] = NCI Yeast Anticancer Drug Screen. Data for the rad50 strain (AID 155);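 further: 0% = growth of vehicle-only cultures of the same strain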; settings: S. cerevisiae rad50 strain growth inhibition; at 50.0 µM; hits give high values
Summary of the method: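 Vehicle-treated cultures provide the reference for the growth inhibition reported for compound-exposed, repair-deficient yeast.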

[2] = NCI Yeast Anticancer Drug Screen. Data for the mec2-1 strain (AID 157); settings: S. cerevisiae mec2-1 strain, at 50.0 µM, hits give high values
Summary of the method: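 Each compound was tested on mec2-1 yeast, a strain altered in DNA damage repair or cell cycle control. Growth inhibition is reported relative to vehicle.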

[3] = NCI Yeast Anticancer Drug Screen. Data for the sgs1 mgt1 strain (AID 161);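 further: 0% = growth of cultures given vehicle only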; settings: S. cerevisiae sgs1 mgt1 strain, at 50.0 µM, hits give high values
Summary of the method: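 Test agents were incubated with a DNA-repair-mutant yeast strain. Growth was then read and compared against vehicle-treated controls.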

[4] = NCI Yeast Anticancer Drug Screen. Data for the cln2 rad14 strain (AID 165);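 further: 0% = growth equal to vehicle treated cultures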; settings: S. cerevisiae cln2 rad14 strain, at 50.0 µM, hits give high values
Summary of the method: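 Test compounds were added to cln2 rad14 yeast cultures; inhibition of growth was then determined by comparison with vehicle treatment.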

[5] = NCI Yeast Anticancer Drug Screen. Data for the bub3 strain (AID 167); settings: S. cerevisiae bub3 mutant strain, at 50.0 µM, hits give high values
Summary of the method: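 Mutant yeast screening strain plus compound; vehicle-treated cultures serve as the 0% inhibition reference.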

[6] = NCI Yeast Anticancer Drug Screen. Data for the mlh1 rad18 strain (AID 175); settings: S. cerevisiae mlh1 rad18 strain growth inhibition; at 50.0 µM; hits give high values
Summary of the method: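 Inhibition values reflect reduced growth of mutant yeast versus vehicle-treated controls following compound exposure; the mutations affect DNA damage repair.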

Measured: growth inhibition

CCCCCC/C=N/Nc1ccc([N+](=O)[O-])cc1[N+](=O)[O-]
inactive: [1] 1.65% | [2] -18.9% | [3] -11.2% | [4] -48.2% | [5] -6.95% | [6] -4.9%

COc1cccc(NC(N)=O)c1
inactive: [1] -15.5% | [2] -14.2% | [3] -9.3% | [4] -9.5% | [5] -10.1% | [6] -19.4%

COC1OCC2OC3(CCCCC3)OC2C1SCc1ccccc1 (stereo not given)
inactive: [1] 8.05% | [2] -9.85% | [3] 10.8% | [4] -7.4% | [5] -10.4% | [6] -5.25%

COc1cc(C(=O)O)c(C(=O)O)cc1OC
inactive: [1] 2.6% | [2] 21.4% | [3] 20.5% | [4] -29.1% | [5] 2.45% | [6] 0.5%

CCOC(C)C=O (stereo not given)
inactive: [1] -3.85% | [2] 19.1% | [3] -21.4% | [4] -36% | [5] -7.6% | [6] -25.9%

NS(=O)(=O)/C=C(\Cl)c1ccccc1
inactive: [1] 1.7% | [2] 2.15% | [3] 2.95% | [4] -16.6% | [5] 12.2% | [6] -0.55%

Brc1cccc(C2SCc3nc4ccccc4n32)c1 (stereo not given)
inactive: [1] 33% | [2] 16.9% | [3] 37.2% | [4] 19.9% | [5] 19.2% | [6] 21.4%

COc1ccc(C2OC3=C(Nc4ccc(Cl)cc4N3)C2=O)c(OC)c1 (stereo not given)
inactive: [1] -9.1% | [2] -30.9% | [3] -28.1% | [4] -29.9% | [5] -42.2% | [6] -28.8%

COc1ccc(NC(=O)Oc2ccccc2-c2ccccc2)cc1
inactive: [1] 1.1% | [2] 14.3% | [3] -1.7% | [4] -18.1% | [5] -6.7% | [6] -12.3%

CC(=O)Nc1cc2cc(Br)ccc2oc1=O
inactive: [1] 28.9% | [2] 33.4% | [3] 18.9% | [4] 40% | [5] 50.1% | [6] 36.3%

O=C1c2cc(Cl)ccc2-c2c(Cl)cccc21
inactive: [1] 22.9% | [2] -4.95% | [3] -10.9% | [4] 2.05% | [5] 4.05% | [6] -14.9%

O=C1CC2CC1C1CCCC21 (stereo not given)
inactive: [1] -32.5% | [2] -18.5% | [3] -56% | [4] -10.2% | [5] -31.4% | [6] -40.7%

CN(N=O)C(N)=NC(=O)c1ccccc1
inactive: [1] 11.4% | [2] 10% | [3] 20.9% | [4] -20.6% | [5] -16.1% | [6] -35.3%

Cn1c(=O)nc(N)n(NC(=O)CCl)c1=O
inactive: [1] 30.6% | [2] 10.3% | [3] 23.6% | [4] 9.9% | [5] -6.6% | [6] 15.4%

COc1ccc(C(C)=C(C#N)C#N)cc1
inactive: [1] 18.9% | [2] 2.7% | [3] -5.65% | [4] 16.1% | [5] 20.4% | [6] 13.1%

NC(=O)c1cn(Cc2ccccc2)c(=O)n1Cc1ccccc1
inactive: [1] 9.75% | [2] 18.2% | [3] -3.2% | [4] 9.45% | [5] 23.8% | [6] 11.7%

O=C(O)c1c(Cl)c(Cl)c(Cl)c(Cl)c1C(=O)Nc1cccc(C(F)(F)F)c1
inactive: [1] -9.55% | [2] 10.2% | [3] -8.8% | [4] -7.35% | [5] -1.7% | [6] -14.7%

CC1=C(C(=O)Nc2ccc([N+](=O)[O-])cc2)C(c2cccc([N+](=O)[O-])c2)C(C(=O)Nc2ccc([N+](=O)[O-])cc2)=C(C)N1
inactive: [1] -9.25% | [2] -4.4% | [3] 12.9% | [4] -17.1% | [5] -15.3% | [6] -15.1%

O=C(Nc1cccc([N+](=O)[O-])c1)Oc1ccc(-c2ccccc2)cc1
inactive: [1] 17.9% | [2] 36.2% | [3] 18.5% | [4] -3.75% | [5] 57.7% | [6] 25.4%

CC1(C)COC(c2ccc(C(C)(C)C)cc2C(O)(c2cc(C(C)(C)C)ccc2C2=NC(C)(C)CO2)c2cc(C(C)(C)C)ccc2C2=NC(C)(C)CO2)=N1
inactive: [1] -8.8% | [2] -4.2% | [3] 7% | [4] -5.5% | [5] 28.6% | [6] -1.1%
